Results from PubChem BioAssay AID1578 (Sanford-Burnham Center for Chemical Genomics, 2009).
Out of some 290,000 compounds screened, about 3,000 (1%) were called active. Cut-off read from the data, not from the text of the source: active = inhibition mostly above about 36% (no sharp cut-off); inactive = mostly below about 34%. For the sample, actives were picked, then their nearest neighbours and some compounds at random.

assay: inhibition of NOD1-driven NF-kB reporter – cell-based, luminescence, uHTS, primary screen (AID 1578); settings: NOD1-driven NF-kB luciferase reporter cells, at 4 µM, stronger effect = higher value;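 note: HEK-293T reporter cells stimulated with the NOD1 agonist gamma-tri-DAP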

Structure (SMILES)	inhibition
COC(=O)C(C)n1cnc2c(nnn2-c2ccccc2)c1=O (stereo unspecified)	-9.8% (inactive)
Oc1c(Br)cc(Br)cc1C=NCc1ccccc1	-5.4% (inactive)
N=C1C(c2nc3ccccc3s2)=C(O)CN1NC(=O)c1ccccc1[N+](=O)[O-]	-23% (inactive)
O=c1c(Cc2ccc(F)cc2)c(O)ccn1C1CC1	51.7% (active)
N#C/C(=C\C=C\c1ccccc1)C(=O)NCc1cccnc1	68.7% (active)
O=C(Cc1cccs1)NCCSc1c(-c2ccc(Cl)cc2)[nH]c2ccccc12	30.7% (inactive)
O=c1c2cc(Br)ccc2nc(-c2ccccc2)n1O	6.1% (inactive)
O=C(O)CSc1nnc(CSc2nc3ccccc3s2)n1-c1ccccc1	-26.6% (inactive)
Cc1cc(OCCCn2ccnc2)cc(C)c1Cl	7.6% (inactive)
COc1ccc(OCc2cccc(C(=O)NN)c2)cc1	38.9% (inactive)
Cc1cc(Cl)ccc1NC(=S)N1CCN(Cc2ccc3c(c2)OCO3)CC1	79.9% (active)
Cc1sc(NC(=O)c2ccccc2)c(C(=O)c2ccccc2)c1C	14.5% (inactive)
CCOc1ccc(NC(=O)c2cccnc2Cl)c([N+](=O)[O-])c1	-27.8% (inactive)
CC1CCc2nc(/C(C#N)=C/c3cccnc3)sc2C1 (stereo unspecified)	-52.3% (inactive)
COc1ccccc1-c1nc(C#N)c(N2CCN(Cc3ccccc3)CC2)o1	13.8% (inactive)
O=C(Cc1n[nH]c(=O)[nH]c1=O)N/N=C/c1c(O)ccc2ccccc12	-32.5% (inactive)
COc1ccc2nc(Nc3nc(CSc4nc5ccccc5[nH]4)cc(=O)[nH]3)nc(C)c2c1	-25.6% (inactive)
CC(=O)N1N=C(c2ccco2)CC1c1cccs1 (stereo unspecified)	-6.4% (inactive)
CCOC(=O)c1c(-c2ccccc2)csc1NC(=O)c1cc(S(=O)(=O)N2CCOCC2)ccc1C	-1.6% (inactive)
CCCN1C(=O)/C(=C/c2c(N3CCNC(=O)C3CC(=O)OCC)nc3c(C)cccn3c2=O)SC1=S (stereo unspecified)	-1% (inactive)
CC(=O)Nc1ccc(C2=NNC(=Nc3ccc(S(=O)(=O)N4CCOCC4)cc3)SC2)cc1	-12.4% (inactive)
COc1ccc(NS(=O)(=O)c2cccc(C(=O)OCC(=O)NC3CC3)c2)cc1	7.3% (inactive)
NS(=O)(=O)c1cccc(NC(=O)CSc2nn(-c3ccccc3)c(=S)s2)c1	39.5% (inactive)
CCC1(c2ccccc2)NC(=O)N(CC(=O)NCc2ccccc2OC)C1=O (stereo unspecified)	0.8% (inactive)
COc1ccccc1N(C(C)=O)c1nc(C)cc(C)c1C#N	-33.1% (inactive)
Cc1ccc(C)c(C(=O)CN2C(=O)c3ccccc3S2(=O)=O)c1	9.1% (inactive)

Structure (SMILES)	inhibition
N#Cc1ccc(C(=O)NCC2CCCCC2)cc1	0.9% (inactive)
O=C(N/N=C/c1ccc(OCc2ccccc2)cc1)c1ccncc1	-35.1% (inactive)
Cc1ccc(OCC(=O)Nc2ccc(NC(=O)c3ccccc3)cc2)cc1C	-12.6% (inactive)
CCOc1cc(/C=C2\C(=O)ON=C2c2ccccc2)cc(Br)c1O	39.5% (active)
C=CCn1c(COc2ccccc2)nnc1SC(C)C(=O)N/N=C/c1cc(Cl)ccc1O (stereo unspecified)	2% (inactive)
Cc1ccc(CS(=O)(=O)CCC(=O)NCCC(C)C)cc1	-16.6% (inactive)
COc1cc2ncnc(NCc3ccccc3)c2cc1OC	-4.6% (inactive)
COc1ccc(CNC(=O)c2csc(Cc3ccc(Cl)cc3)n2)cc1	25.6% (inactive)
O=C1c2ccccc2NC(c2ccccc2F)N1NS(=O)(=O)c1ccccc1 (stereo unspecified)	-13% (inactive)
Cc1csc(CN(C)C(=O)CC2C(=O)NCCN2Cc2ccc(F)cc2Cl)n1 (stereo unspecified)	-11.4% (inactive)
S=C(Nc1ccc(Cl)cc1Cl)NC1CCCCC1	-5% (inactive)
Cc1ccc(S(=O)(=O)Oc2ccc(/C=C(/NC(=O)c3ccccc3)C(=O)NCCCC(=O)O)cc2)cc1	-18.3% (inactive)
COc1cccc(-c2cc(C(F)(F)F)nc(-n3cccn3)n2)c1	-19.7% (inactive)
CN1C(=O)c2cccc(NC(=O)Cc3ccccc3)c2C1=O	5.1% (inactive)
COc1cc(/C=C/C(=O)c2ccc3c(c2)OCO3)cc(Cl)c1O	13.2% (inactive)
Cc1nc(SCn2nnc3ccccc3c2=O)nc(C)c1C	-13.8% (inactive)
CCN(CC)CCCNC1=C(Cl)C(=O)c2ccccc2C1=O	98.9% (active)
CC1(C)Cc2nc(N)c(=O)sc2C1	5.3% (inactive)
Cc1cc(NCc2ccccc2)nc(-c2ccccc2O)n1	-41.6% (inactive)
COc1cc(CN2CCN(CCOCCO)CC2)cc(OC)c1OC	-4.8% (inactive)
COc1ccc(-n2c(=O)[nH]c3cc(C(=O)NCCc4ccc(Cl)cc4)ccc3c2=O)cc1OC	7.4% (inactive)
CC1=NN(c2ccccc2)C(=O)/C1=C/C=C/c1ccccc1	31.6% (inactive)
Oc1ccccc1CNc1ccc2c(c1)OCCO2	-47.1% (inactive)
COc1cc(SC)ccc1C(=O)Nc1nc(C)cs1	91.9% (active)
CCOC(=O)C1=C(N)Oc2cc(O)ccc2C1c1ccc([N+](=O)[O-])cc1 (stereo unspecified)	67.7% (active)
CCCn1c(/C=C/c2ccccc2)nc2ccccc21	-41.4% (inactive)

Structure (SMILES)	inhibition
O=C(COC(=O)c1ccc(Br)cc1)NCc1ccc(F)cc1	-22.6% (inactive)
COc1ccc2nc(C)cc(Sc3nc4ccccc4s3)c2c1	47.7% (active)
COc1ccc(OCC(=O)Nc2ccc(NC(=O)c3ccccc3Cl)c(OC)c2)cc1	-16.9% (inactive)
COc1ccccc1C(=O)NC(=S)Nc1ccc2[nH]c(=O)[nH]c2c1	-36.5% (inactive)
COc1ccccc1C1C(C#N)=C(N)N(c2cccnc2)C2=C1C(=O)CC(C)(C)C2 (stereo unspecified)	-21.9% (inactive)
O=C1CCCN1S(=O)(=O)c1ccc(F)cc1	5.5% (inactive)
COc1ccc(C2(c3ccc(OC)cc3)NC(=O)N(CC(=O)N(C)C)C2=O)cc1	-33.1% (inactive)
COc1ccc(Cl)cc1NC(=O)CSc1nc(C)cc(C)n1	-29.7% (inactive)
CCCC(=O)NCCc1nc2ccccc2n1CCC	-14.2% (inactive)
O=C(c1ccc(Cn2c(=O)[nH]c3ccccc3c2=O)cc1)N1CCN(c2ccccn2)CC1	-8.3% (inactive)
FC(F)(F)c1ccccc1NC(=S)NN1CCOCC1	-11.5% (inactive)
CC(C)C(=O)Nc1ccc(NC(=O)c2ccccc2Cl)nc1	-13.2% (inactive)
Cc1ccc(C(=O)NC(=S)/C=C2\N(C)c3ccccc3C2(C)C)cc1	15.2% (inactive)
O=C(O)c1cc(S(=O)(=O)O)cc(Nc2c3ccccc3nc3ccccc23)c1O	30.7% (active)
O=C(c1nc2ccc(Cl)cn2c1CN1CCC[C@H]1CO)N1CCCCCCC1	-22% (inactive)
CC(Sc1cccc[n+]1[O-])C(=O)Nc1ccc([N+](=O)[O-])cc1Cl (stereo unspecified)	-22.4% (inactive)
COc1ccc(/C(N)=N/OC(=O)CC2CCCCC2)cc1OC	-10.9% (inactive)
COc1cccc(-n2cnc3sc(C)cc3c2=O)c1	-25.1% (inactive)
O=C(COc1ccccc1)NCc1ccc(-n2cccc2)cc1	-34.8% (inactive)
O=c1c2c3c(sc2nc2n1CCC2)CCCCC3	-41% (inactive)
O=C(/C=C/c1ccccc1)Nc1sc2c(c1C(=O)O)CCC2	-2.6% (inactive)
CN(C(=O)COc1ccc(Cl)cc1Cl)c1nnc(C23CC4CC(CC(C4)C2)C3)s1	-34.1% (inactive)
CCOC(=O)C1CCCN(C(=O)CCn2nnnc2CN2CCOCC2)C1 (stereo unspecified)	-14.8% (inactive)
Cc1ccccc1C(=O)Nc1ccnn1C1CCN(C2CCSCC2)CC1	-16.1% (inactive)
O=C(CCC(=O)NC1CCCCCCC1)Nc1nnc(C(F)(F)F)s1	4.2% (inactive)
COc1ccc(C(=O)Nn2c(SCC(=O)c3ccccc3)nc3ccccc3c2=O)cc1	43.6% (inactive)

Structure (SMILES)	inhibition
O=C(Nc1ccccc1NC(=O)c1ccc(F)cc1)c1ccc(F)cc1	5.1% (inactive)
Cc1ccc(CC2C(=O)N(c3cc(Cl)ccn3)C(=O)C2C)cc1 (stereo unspecified)	-9.5% (inactive)
Cc1nc(CN(C)C(=O)c2cc(COc3c(F)cccc3F)on2)cs1	-40.5% (inactive)
O=C(NCc1nnc(SCC(=O)N2CCCc3ccccc32)o1)c1ccco1	-0.1% (inactive)
CCN(CC)C(=O)CSc1nc2ccccc2c(=O)n1OC(C)C	8% (inactive)
CC(C)c1ccccc1NC(=O)COC(=O)c1cccnc1	-18.3% (inactive)
Cc1nc2c(ccc3nc(NC(=O)C4CC4)sc32)s1	69% (active)
Cc1ccc(O)c(NC(=O)CSc2ccc(Cl)cc2)c1	17% (inactive)
CC(=O)N/C(=C/c1ccc([N+](=O)[O-])cc1)C(=O)O	-71.3% (inactive)
CCCCNC(=S)N(C)/N=C/c1c(F)cccc1F	-5.6% (inactive)
CSc1ccccc1OCc1cc(C(=O)N2CCC(Oc3cccnc3)CC2)no1	-30.2% (inactive)
CC(=O)Nc1ccc(NC(=O)CSc2nc3nc(-c4cccs4)cc(C(F)(F)F)c3c(=O)[nH]2)cc1	-6.3% (inactive)
CCOC(=O)c1sc2nc[nH]c(=O)c2c1C	4.3% (inactive)
CCCn1c(=O)c(C(=O)NNC(=O)c2ccc(Cl)cc2Cl)c(O)c2ccccc21	-6.2% (inactive)
Cc1onc(-c2ccccc2Cl)c1C(=O)OCC(=O)c1c(N)n(C)c(=O)n(C)c1=O	-8.2% (inactive)
O=C(NCc1ccncc1)c1ccc(Oc2ccccc2)cc1	18.9% (inactive)
CCCn1c(N)c(Sc2ccccc2)c(=O)n(CCC)c1=O	17.2% (inactive)
COc1cccc(NC(=O)C2COc3ccccc3O2)c1 (stereo unspecified)	104% (active)
CCN(CC)S(=O)(=O)c1ccc(NS(=O)(=O)c2ccc3oc(=O)[nH]c3c2)cc1	22.1% (inactive)
O=C(NCCN1C(=O)S/C(=C\c2ccc(Cl)cc2)C1=O)c1ccc(F)c(S(=O)(=O)N2CCOCC2)c1	-0.6% (inactive)
CCOc1ccc(NC(=O)c2cccc(NC(=O)c3ccccc3)c2)cc1	4.1% (inactive)
CCc1nnc(NC(=O)CCC(=O)NC2CCCc3ccccc32)s1 (stereo unspecified)	-15.7% (inactive)
Cc1ccc2nc(-c3ccc(NC(=O)c4cccnc4)cc3)oc2c1	58.7% (active)
